Screening results deposited in PubChem by several laboratories.
Hits are enriched below; roughly 3.1% of the tested compounds scored in any of these assays.
MEKK2 WT-MEK5: modulators of MEK5 binding to wildtype MEKK2, primary screen, biochemical, multiplex bead flow cytometry, Alexa488-MEK5 | Alexa488-MEK5 binding to MEKK2 WT; actives lie on both sides | AID 1531, 2009 | binding response (% of control), % at 10 µM | 290,000 compounds, 1.1% hits; in the data active = binding response below about 67% or above about 130%
MEKK3 PB1 HTS: modulators of MEKK3-MEK5 PB1 binding, primary screen, biochemical, wildtype MEKK3, multiplex bead flow cytometry, Alexa488-MEK5; Mitogen-activated protein kinase kinase kinase 3 (Homo sapiens), Q99759; bead-based flow cytometry, Alexa488-MEK5 binding to MEKK3; actives lie on both sides; 0 = blocked by unlabeled MEK5, 100 = vehicle; binding response (% of control), % at 10 µM; 290,000 compounds, 1.4% hits; AID 1529, 2009;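 active = binding response more than 3 SD above or below the average of its plate-row segment, actives on both sides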;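 note: Alexa488 bead fluorescence after subtracting the streptavidin-only scavenger bead signal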
UBC13 polyUb: UBC13 polyubiquitin chain formation inhibitors, primary screen, biochemical, TR-FRET, uHTS; 330,000 compounds, 0.47% hits; inhibition, % at 20 µM; AID 485273, 2010; Ubiquitin-conjugating enzyme E2 N (Homo sapiens), P61088; in the data active = inhibition above about 45%, passing the limit was not always enough
PREPL inhibitor: PREPL enzyme inhibitors, primary screen, biochemical, fluorescence polarization; AID 2751, 2010; recombinant PREPL, fluorescence polarization activity-based probe; Prolyl endopeptidase-like (Homo sapiens), Q4J6C6; 320,000 compounds, 0.68% hits; inhibition, % at 5.96 µM; in the data active = inhibition above about 43%
Target sequence (Q4J6C6 whole entry, looked up): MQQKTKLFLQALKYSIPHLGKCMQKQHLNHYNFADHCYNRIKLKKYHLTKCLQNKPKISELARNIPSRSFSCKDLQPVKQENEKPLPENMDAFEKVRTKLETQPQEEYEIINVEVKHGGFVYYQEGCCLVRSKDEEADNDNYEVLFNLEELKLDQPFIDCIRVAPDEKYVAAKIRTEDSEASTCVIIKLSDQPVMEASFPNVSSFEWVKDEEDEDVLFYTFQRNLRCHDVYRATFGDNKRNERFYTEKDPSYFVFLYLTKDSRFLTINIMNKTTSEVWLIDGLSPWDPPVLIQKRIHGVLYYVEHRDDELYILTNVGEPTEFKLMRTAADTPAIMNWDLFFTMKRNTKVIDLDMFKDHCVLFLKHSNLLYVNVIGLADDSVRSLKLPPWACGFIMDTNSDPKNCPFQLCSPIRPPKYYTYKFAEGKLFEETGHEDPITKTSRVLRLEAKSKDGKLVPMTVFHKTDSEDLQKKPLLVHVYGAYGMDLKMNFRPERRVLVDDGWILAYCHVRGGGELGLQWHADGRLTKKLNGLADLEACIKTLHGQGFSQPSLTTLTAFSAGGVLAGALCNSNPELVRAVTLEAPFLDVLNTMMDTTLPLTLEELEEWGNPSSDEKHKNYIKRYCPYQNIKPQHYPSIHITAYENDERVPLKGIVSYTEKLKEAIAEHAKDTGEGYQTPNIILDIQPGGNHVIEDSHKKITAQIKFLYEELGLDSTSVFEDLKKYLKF
MEKK2mut PB1 HTS: MEK5 binding signal on mutant MEKK2 PB1, primary screen, biochemical, multiplex bead flow cytometry, Alexa488-MEK5; Alexa488-MEK5 binding to MEKK2 mutant; percent response, % at 10 µM; 290,000 compounds, 0.35% hits; in the data active = percent response above about 24%, passing the limit was not always enough
ATG4B inhibitor: ATG4B protease inhibitors, primary screen, biochemical, fluorescence, uHTS; ATG4B cleavage of LC3-PLA2, NBD-HPC fluorescence, 1 h; inhibition, % at 8.33 µM; Cysteine protease ATG4B (Homo sapiens), Q9Y4P1; 340,000 compounds, 0.51% hits; in the data active = inhibition above about 40%
ATG4B confirm: ATG4B protease inhibitors, retest, confirmation, biochemical, fluorescence, single concentration | ATG4B protease fluorescent substrate cleavage assay | shares compounds with ATG4B inhibitor | AID 504757, 2011 | inhibition, % at 8.33 µM | 320 compounds, 92% hits; in the data active = inhibition above about 39%
PLA2 counter: PLA2 enzyme inhibition, counter-screen for ATG4B inhibitor project, biochemical, single concentration, uHTS hits | shares compounds with ATG4B inhibitor | purified PLA2, NBD-C6-HPC fluorescence, 45 min | inhibition, % at 8.33 µM | 1,600 compounds, 66% hits | AID 588402, 2011; in the data active = inhibition above about 50%
Each line names hits and unclear results; the compound was inactive in the other large screens (follow-up assays come after a bar, where shown).

S=C(NCCc1cccc(Cl)c1)NCc1ccccc1	none (no result: PREPL inhibitor, ATG4B inhibitor)
Cc1csc2c(N3CCN(C(=O)NC(C)(C)C)CC3)ncnc12	none
CC(C)(C)c1[nH]nc2c1C(c1ccc(OC(=O)c3ccco3)cc1)C(C#N)=C(N)O2 (stereo not given)	PREPL inhibitor 71, ATG4B inhibitor 83 | PLA2 counter 86
CN1CCN(C(=O)c2cc([N+](=O)[O-])cc([N+](=O)[O-])c2)CC1	none
Fc1cccc(Cl)c1CNc1ccc(N2CCCC2)cc1	ATG4B inhibitor 58.8 | PLA2 counter 58.0
Cc1cccc(CSc2nnc(-c3cccs3)n2Cc2ccco2)c1	ATG4B inhibitor 68 | PLA2 counter 67
O=C(O)c1cc(N2N=C(C(F)(F)F)/C(=C/C=C/c3ccco3)C2=O)ccc1Cl	ATG4B inhibitor 95.8 (no result: UBC13 polyUb, PREPL inhibitor) | PLA2 counter 78.4
CN(C)CCCN(Cc1ccccc1)C(=S)Nc1cccc(C(F)(F)F)c1	none
COC(=O)c1ccccc1-c1ccc(/C=N/NC(N)=O)o1	none
O=C(NCc1cccc(Cl)c1)NCc1cccc(Cl)c1	ATG4B inhibitor 73 | PLA2 counter 77
O=C(Nc1cccc(Cl)c1N1CCCC1)c1cccc(-c2cc3ccccc3oc2=O)c1	ATG4B inhibitor 50 | ATG4B confirm 59 | PLA2 counter inactive
O=c1cc(-c2ccc(O)c(O)c2)oc2cc(O)cc(O)c12	none
COc1ccc(/C=N/NC(=O)c2ccc3c(c2)NC(=O)C(C)(C)O3)cc1OC	none
Cc1ccc(S(=O)(=O)NCC(=O)OCC(=O)Nc2cccc(S(=O)(=O)NC3=NCCCCC3)c2)cc1C	none
CCCC1=NN2C(=N)/C(=C\c3cc(C)n(-c4cc(C)cc(C)c4)c3C)C(=O)N=C2S1	ATG4B inhibitor 58.2 | PLA2 counter 55.2
CCN(CC)C(=O)CSc1nnc2nnc3cc(OC)ccc3n12	none
c1ccc2c(c1)Cn1nc(Cc3nc4c(s3)CCCC4)nc1-2	none
Cc1ccc2c(c1C)C(=O)C(=O)N2	none (no result: MEKK2 WT-MEK5, MEKK3 PB1 HTS, UBC13 polyUb, PREPL inhibitor, MEKK2mut PB1 HTS)
O=C(Nc1nc(-c2ccco2)c(-c2ccco2)s1)c1c(F)cccc1Cl	ATG4B inhibitor 63.8 (no result: MEKK2 WT-MEK5, MEKK3 PB1 HTS, MEKK2mut PB1 HTS) | PLA2 counter 78.8
Cc1c(Cl)cccc1NC(=S)N1CCCN(Cc2ccccc2F)C1	ATG4B inhibitor 63.7 | PLA2 counter 56.3
Cc1cc(C)cc(NC(=O)CSc2nc(=O)n3cc(C)ccc3n2)c1	none (no result: MEKK2 WT-MEK5, MEKK3 PB1 HTS, MEKK2mut PB1 HTS)
COc1ccc(NC(=S)NNc2ccc([N+](=O)[O-])cc2S(=O)(=O)Nc2ccc(C)cc2C)cc1	ATG4B inhibitor 42.7 | PLA2 counter 57.2
OC[C@H]1O[C@@](CO)(O[C@H]2O[C@H](CO)[C@@H](O)[C@H](O)[C@H]2O)[C@@H](O[C@H]2O[C@H](CO)[C@@H](O)[C@H](O)[C@H]2O)[C@@H]1O	none (no result: MEKK2 WT-MEK5, MEKK3 PB1 HTS, UBC13 polyUb, PREPL inhibitor, MEKK2mut PB1 HTS)
CC(C)S(=O)(=O)C1=NSC2=NC(=O)/C(=C\c3ccc(-c4ccccc4)o3)C(=N)N21	ATG4B inhibitor 58.8 (no result: UBC13 polyUb) | PLA2 counter 55.6
CN(C)CCCN(C(=O)c1ccc(S(=O)(=O)N2CCOCC2)cc1)c1nc2cc3c(cc2s1)OCO3	none
CC(C)CN(C(=O)COC(=O)Cc1cccc2ccccc12)c1c(N)n(Cc2ccccc2)c(=O)[nH]c1=O	none (no result: MEKK2 WT-MEK5, MEKK3 PB1 HTS, MEKK2mut PB1 HTS)
N#CC1=C(N)OC2=C(C(=O)CC(c3ccco3)C2)C1c1ccc(OCc2c(F)cccc2Cl)cc1 (stereo not given)	ATG4B inhibitor 87.1 | PLA2 counter 89.3
Cc1cc(C)n(CC(O)Cn2ccc3ccccc32)n1 (stereo not given)	none
Cc1cccc(Oc2ccc(NC(=O)c3ccccc3C(=O)O)cc2)c1C	ATG4B inhibitor 69.5 | PLA2 counter 69.5
O=C(CSc1nnc(-c2ccc(Br)o2)n1Cc1ccccc1)c1ccccc1F	ATG4B inhibitor 56.9 | PLA2 counter 57.4
CCOC(=O)C1(Cc2cccc(F)c2)CCN(Cc2cnn(CC)c2)CC1	none
CCCc1cc(=O)[nH]c(SCc2cc(Cl)ccc2OC(F)F)n1	ATG4B inhibitor 56.9 | ATG4B confirm 51.8 | PLA2 counter inactive
O=C(NCc1ccc(Cl)cc1Cl)C1CCN(S(=O)(=O)c2ccc3c(c2)OCCCO3)CC1	ATG4B inhibitor 42 | PLA2 counter 55
CN(C(=O)c1ccc(NC(=O)Cc2cccc(NC(=O)C3CCCN(C(=O)C4CC4)C3)c2)cc1)C1CC1 (stereo not given)	none (no result: MEKK2 WT-MEK5, MEKK3 PB1 HTS, UBC13 polyUb, PREPL inhibitor, MEKK2mut PB1 HTS)
COc1cc(C(=O)N/N=C/c2coc3ccc(Cl)cc3c2=O)ccc1O	ATG4B inhibitor 51 | ATG4B confirm inactive | PLA2 counter inactive
N=C(N)c1ccc(N=Nc2c(O)ccc3c2[nH]c2ccccc23)cc1	ATG4B inhibitor 86.1 (no result: MEKK2 WT-MEK5, MEKK3 PB1 HTS, UBC13 polyUb, PREPL inhibitor, MEKK2mut PB1 HTS) | ATG4B confirm 38.2 | PLA2 counter inactive
Cc1ccc(/C=c2\sc3nc(-c4ccccc4Br)nn3c2=O)o1	ATG4B inhibitor 48 (no result: MEKK2 WT-MEK5, MEKK3 PB1 HTS, MEKK2mut PB1 HTS) | PLA2 counter inactive
CC(C)(C)c1ccc(-c2nc(NCc3cccnc3)c3ccccc3n2)cc1	ATG4B inhibitor 68.5 | PLA2 counter 81.5
COc1ccc(CCN2C(=S)N(C)C(=O)C2CC(=O)Nc2ccc(F)cc2)cc1 (stereo not given)	ATG4B inhibitor 43.5 | PLA2 counter 56.3
NC(=O)CSc1nnc(CNc2cccc(Cl)c2)n1CCc1ccccc1	ATG4B inhibitor 49.3 | PLA2 counter 66.3
COc1ccc(CN2C(=O)c3ccccc3C(/C=N\OCc3ccc(F)cc3)C2=O)cc1 (stereo not given)	ATG4B inhibitor 60 | PLA2 counter 75
N#CC(OC(=O)c1ccccc1)c1ccccc1 (stereo not given)	none (no result: MEKK2 WT-MEK5, MEKK3 PB1 HTS, UBC13 polyUb, PREPL inhibitor, MEKK2mut PB1 HTS)
